# Test results reported in PubChem BioAssay (EPA / NIEHS).
# Records with an inconclusive call do not appear. Activity calls are given as the source filed them. The calls were made as follows, unless noted: active = hit-call score of the fitted dose curve at least 0.9, where 1 is the maximum; inconclusive = response in the unintended direction; inactive = score below 0.9.
# Columns and labels:
# [1] = CCTE_Deisenroth_AIME_384WELL_CTox_Inactive: Cytotoxicity Assessment (CTOX) in CCTE's 384-well Estrogen Receptor Transactivation Assay without AIME metabolic competence (metabolism negative), Deisenroth Lab (AID 2284039);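 also: cell viability via live-cell protease substrate cleaved to fluorescent probe; cells exposed 24 h to medium preincubated 2 h with alginate-water beads without S9; loss of fluorescence signal means loss of viability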
# Outline: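 Metabolism-negative arm: chemicals (10-point, 0.002 - 200 uM) preincubated 2 h with alginate-water lids, medium moved onto VM7Luc4E2 cells for 24 h. Fluorescent live-cell protease readout; bidirectional curve fit.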
# [2] = target: Estrogen receptor (Homo sapiens) (UniProt P03372); experiment: CCTE_Deisenroth_AIME_384WELL_LUC_Inactive: CCTE's 384-well Estrogen Receptor Transactivation Assay without AIME metabolic competence (ERTA luciferase; metabolism negative), Deisenroth Lab (AID 2284038);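 also: VM7Luc4E2 breast cells given medium preincubated 2 h with S9-free microspheres; hits raise estrogen receptor luciferase signal so potencies reflect agonists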
# Outline: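 Chemicals (10-point series, 0.002 - 200 uM) were incubated 2 hours with alginate-water microsphere lids lacking S9, then the conditioned medium was transferred to VM7Luc4E2 breast cells for 24 hour. Luciferase induction was read by bioluminescence, fitted upward relative to 17beta-estradiol.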
# [3] = target: Estrogen receptor (Homo sapiens) (UniProt P03372); experiment: CCTE_Deisenroth_AIME_384WELL_LUC_Shift: CCTE's 384-well Estrogen Receptor Transactivation Assay with AIME metabolic competence data shift (ERTA luciferase; difference in metabolism positive and negative), Deisenroth Lab (AID 2284041; active = hit-call score of the fitted dose curve at least 0.9, where 1 is the maximum; inactive = score below 0.9;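 also: shift is response with S9 minus without S9 so positive means metabolism raised ER signal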)
# Outline: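 Here, parent compounds undergo 2 h phase I metabolism by PB/BNF-induced rat S9 before 24 h transactivation in VM7Luc4E2 cells; the curve models S9-positive minus S9-negative response over a 10-point series.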
# [4] = CCTE_Shafer_MEA_dev_active_electrodes_number: CCTE's Neural Network Formation Assay for Number of Active Electrodes, Shafer Lab (AID 2284040)
# Outline: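 Rat cortical primary cultures, 1.5 x 10^5 cells/well, PEI-coated MEA, laminin drop. Continuous exposure DIV 0–12; full media/compound change DIV 5, 9. Readout: electrodes with mean firing ≥5 spikes/min; AUC across days; loss vs DMSO.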
# [5] = CCTE_Shafer_MEA_dev_burst_rate: CCTE's Neural Network Formation Assay for Burst Rate, Shafer Lab (AID 2284042; active = hit-call score of the fitted dose curve at least 0.9, where 1 is the maximum; inactive = score below 0.9)
# Outline: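 Cells plated, treated day 0; recorded DIV 5, 7, 9, 12; fed and re-treated DIV 5, 9. Endpoint: bursts per recording time, active-electrode well mean, trapezoidal AUC, fitted in decreasing direction against DMSO baseline.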
# [6] = CCTE_Shafer_MEA_dev_bursting_electrodes_number: CCTE's Neural Network Formation Assay for Number of Bursting Electrodes, Shafer Lab (AID 2284043)
# Outline: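 Primary rat cortical neurons were cultured on PEI-coated 48-well MEA plates (16 electrodes/well) and exposed from plating through day 12, with compound renewed at feeds on DIV 5 and 9. Electrodes bursting ≥1 per 2 min were counted on DIV 5, 7, 9, 12; trapezoidal AUC taken.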
# [7] = CCTE_Shafer_MEA_dev_per_burst_interspike_interval: CCTE's Neural Network Formation Assay for Burst Interspike Interval, Shafer Lab (AID 2284044; active = hit-call score of the fitted dose curve at least 0.9, where 1 is the maximum; inactive = score below 0.9;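 also: mean spike spacing inside bursts as AUC over recordings on days 5 7 9 12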)
# Outline: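 Neurons from rat cortex plated onto PEI-coated MEA wells with laminin […] at 1.5 x 10^5 cells/well, then treated from day 0. Media and compound fully replaced on DIV 5 and 9. Extracellular spontaneous firing recorded four times; interspike interval per burst summarised as AUC.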
# [8] = CCTE_Shafer_MEA_dev_burst_duration_mean: CCTE's Neural Network Formation Assay for Mean Burst Duration, Shafer Lab (AID 2284045; active = hit-call score of the fitted dose curve at least 0.9, where 1 is the maximum; inactive = score below 0.9)
# Outline: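 Primary rat cortical neurons on PEI-coated 16-electrode MEA wells, exposed from plating through day 12 with compound renewed at DIV 5 and 9; spontaneous activity recorded days 5, 7, 9, 12. Well-mean burst duration collapsed as trapezoidal AUC, fitted for loss versus DMSO.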
# [9] = CCTE_Shafer_MEA_dev_interburst_interval_mean: CCTE's Neural Network Formation Assay for Mean Interburst Interval, Shafer Lab (AID 2284046; active = hit-call score of the fitted dose curve at least 0.9, where 1 is the maximum; inactive = score below 0.9;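 also: well-mean interburst interval of bursting electrodes as AUC over four recording days; curve fitted for decrease in interburst interval relative to DMSO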)
# Outline: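 Developing rat cortical networks on 48-well MEAs receive compound from the day of plating. Burst intervals from each active electrode are averaged per well, and AUC over the recording days is fitted in the negative direction against DMSO.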
# [10] = CCTE_Shafer_MEA_dev_inter_network_spike_interval_mean: CCTE's Neural Network Formation Assay for Mean Inter-network Spike Interval, Shafer Lab (AID 2284047; active = hit-call score of the fitted dose curve at least 0.9, where 1 is the maximum; inactive = score below 0.9)
# Outline: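 Rat cortical cultures, 1.5 x 10^5 cells/well on 48-well MEA plates; continuous exposure days 0–12, medium and compound refreshed DIV 5, 9. Mean time between consecutive network-spike peaks; AUC across DIV 5/7/9/12; DMSO baseline, negative fitting direction.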
# [11] = CCTE_Shafer_MEA_dev_network_spike_number: CCTE's Neural Network Formation Assay for Number of Network Spikes, Shafer Lab (AID 2284048; active = hit-call score of the fitted dose curve at least 0.9, where 1 is the maximum; inactive = score below 0.9;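 also: synchronized bursts across electrodes counted on days 5 7 9 12 and integrated as AUC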)
# Outline: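 Primary rat cortical neurons were seeded at 1.5 x 10^5 cells/well on PEI-coated 16-electrode MEA wells with laminin, exposed from plating day 0, compound renewed at DIV 5 and 9. Network spikes were recorded on days 5, 7, 9, 12 and summarized as trapezoidal AUC versus DMSO.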
# [12] = CCTE_Shafer_MEA_dev_network_spike_peak: CCTE's Neural Network Formation Assay for Mean Number of Electrodes in Network Spike, Shafer Lab (AID 2284049; active = hit-call score of the fitted dose curve at least 0.9, where 1 is the maximum; inactive = score below 0.9)
# Outline: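 Continuous 12-day exposure of rat cortical cultures, starting at plating, on MEA plates. Endpoint: electrodes participating in network-spike peaks, AUC across DIV 5–12, DMSO as negative control.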
# [13] = CCTE_Shafer_MEA_dev_spike_duration_mean: CCTE's Neural Network Formation Assay for Mean Spike Duration, Shafer Lab (AID 2284051; active = hit-call score of the fitted dose curve at least 0.9, where 1 is the maximum; inactive = score below 0.9;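 also: mean network spike duration pooled as area under curve over DIV 5 to 12 recordings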)
# Outline: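 Readout is the average length of network spikes, clustered firing across electrodes, summed over DIV 5, 7, 9 and 12 as area under the curve. Neurons from rat cortex developed networks on MEA plates under continuous 12-day exposure.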
# [14] = CCTE_Shafer_MEA_dev_network_spike_duration_std: CCTE's Neural Network Formation Assay for Standard Deviation of Network Spike Duration, Shafer Lab (AID 2284052; active = hit-call score of the fitted dose curve at least 0.9, where 1 is the maximum; inactive = score below 0.9;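 also: area under curve of spike duration SD across recording days 5 to 12; hits are decreases in network spike duration SD versus DMSO vehicle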)
# Outline: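 Read-out is the trapezoidal area-under-the-curve across recordings made on days 5, 7, 9 and 12, fitted in the negative direction against DMSO baseline. Neurons were primary rat cortical cells treated from day 0, with treatment renewed at each feed.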
# [15] = CCTE_Shafer_MEA_dev_per_network_spike_spike_number_mean: CCTE's Neural Network Formation Assay for Mean Number of Spikes in a Network Spike, Shafer Lab (AID 2284053; active = hit-call score of the fitted dose curve at least 0.9, where 1 is the maximum; inactive = score below 0.9)
# Outline: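 Continuous twelve-day exposure of developing rat cortical networks grown over 16 microelectrodes per well; spontaneous firing is captured at four time points, and the per-network-spike spike number is integrated over development by trapezoidal AUC.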
# [16] = CCTE_Shafer_MEA_dev_per_network_spike_spike_percent: CCTE's Neural Network Formation Assay for Percent of Spikes in a Network Spike, Shafer Lab (AID 2284054; active = hit-call score of the fitted dose curve at least 0.9, where 1 is the maximum; inactive = score below 0.9)
# Outline: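 Primary rat cortical neurons on 16-electrode MEA wells (PEI-coated, laminin at plating), exposed from day 0 with renewal at DIV 5 and 9; spikes within 0.05 s of network-spike peaks over total spikes, AUC across days 5, 7, 9, 12.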
# DIO2 (gene 1734) = experiment: CCTE_GLTED_hDIO2: CCTE's human Deiodinase 2 (DIO2) Inhibition Assay, Great Lakes Toxicology and Ecology Division (GLTED) Lab (AID 2284050)
# Outline: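 Cell-free human DIO2 enzyme was incubated with test chemical for 3 h; iodide liberated from substrate was then quantified by the Sandell-Kolthoff reaction (absorbance), run in triplicate. Loss of signal versus DMSO baseline indicated inhibition.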
# DIO3 (gene 1735) = experiment: CCTE_GLTED_hDIO3: CCTE's human Deiodinase 3 (DIO3) Inhibition Assay, Great Lakes Toxicology and Ecology Division (GLTED) Lab (AID 2284055);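 also: potency is for inhibition seen as loss of released iodide signal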
# Outline: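 Cell-free assay with human DIO3 enzyme produced by adenovirus expression; enzyme incubated with test chemical for 3 hours. Liberated iodide then measured by Sandell-Kolthoff absorbance; loss of signal versus DMSO baseline indicates inhibition, run in triplicate.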
# [17] = CCTE_Shafer_MEA_dev_LDH: CCTE's Lactate Dehydrogenase Assay for Cytotoxicity in the Neural Network Formation Assay, Shafer Lab (AID 2284068);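 also: exposure for twelve days from plating with re-dosing on DIV 5 and 9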
# Outline: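 Cytotoxicity companion to network-formation recordings: rat cortical neurons received compound over 12 days of development, re-dosed at DIV 5 and 9 feeds. Viability was inferred from LDH enzyme activity relative to DMSO.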
# Sequence of Estrogen receptor (Homo sapiens) (P03372 whole entry, looked up): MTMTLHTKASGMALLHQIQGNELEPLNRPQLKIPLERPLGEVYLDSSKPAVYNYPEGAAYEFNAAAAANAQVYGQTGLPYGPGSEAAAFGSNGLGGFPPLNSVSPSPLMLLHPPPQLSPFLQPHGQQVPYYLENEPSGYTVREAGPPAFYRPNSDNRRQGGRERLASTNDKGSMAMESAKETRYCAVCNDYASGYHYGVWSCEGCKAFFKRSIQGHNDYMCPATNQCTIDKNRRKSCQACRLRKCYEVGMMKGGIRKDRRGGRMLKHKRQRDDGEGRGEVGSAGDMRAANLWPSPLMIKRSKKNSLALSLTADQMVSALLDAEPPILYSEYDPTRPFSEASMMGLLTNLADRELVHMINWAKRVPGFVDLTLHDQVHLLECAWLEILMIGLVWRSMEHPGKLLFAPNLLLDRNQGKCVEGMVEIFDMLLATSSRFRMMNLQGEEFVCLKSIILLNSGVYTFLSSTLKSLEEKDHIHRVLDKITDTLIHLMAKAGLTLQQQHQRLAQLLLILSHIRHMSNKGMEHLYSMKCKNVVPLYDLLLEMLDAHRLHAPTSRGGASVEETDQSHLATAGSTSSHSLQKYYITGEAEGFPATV
smiles,measurement,setting,value
CC(C)CC(C)CC(O)CC(C)C (stereo not given),outcome,[1],inactive
C=CC(C)(O)CCC=C(C)C (stereo not given),outcome,[1],inactive
CCCCCCC(C)(C)S,outcome,[1],inactive
O=C(CC(=O)c1ccccc1)c1ccccc1,outcome,[1],inactive
Nc1ccc2cc(S(=O)(=O)O)cc(O)c2c1N=Nc1ccccc1C(F)(F)F,AC50,[1],38.2 µM (active)
Nc1ccc(N)c2c1C(=O)c1ccccc1C2=O,AC50,[1],28.9 µM (active)
CCCCCCCCSCCO,outcome,[1],inactive
COc1ccccc1N=Nc1c(S(=O)(=O)O)cc2cc(S(=O)(=O)O)cc(NC(C)=O)c2c1O,AC50,[1],42.9 µM (active)
CCCCCCCCCCCC(=O)OCC(O)CO (stereo not given),outcome,[2],inactive
same,outcome,[1],inactive
same,outcome,[3],inactive
CN1C(=O)c2ccccc2C1=O,outcome,[1],inactive
O=P(O)(O)O,outcome,[1],inactive
O=[N+]([O-])c1ccc(O)cc1C(F)(F)F,AC50,[1],34.9 µM (active)
CCOC(=O)C1OC1c1ccccc1 (stereo not given),outcome,[1],inactive
CS(=O)(=O)OCCCCOS(C)(=O)=O,outcome,[2],inactive
same,outcome,[4],inactive
same,outcome,[3],inactive
same,outcome,[5],inactive
same,outcome,[6],inactive
same,outcome,[7],inactive
same,outcome,[8],inactive
same,outcome,[9],inactive
same,outcome,[10],inactive
same,outcome,[11],inactive
same,outcome,[12],inactive
same,outcome,[13],inactive
same,outcome,[14],inactive
same,outcome,[15],inactive
same,outcome,[16],inactive
O=C1OC(=O)c2c(Cl)c(Cl)c(Cl)c(Cl)c21,outcome,[1],inactive
O=C(O)c1ccc(O)cc1,outcome,[1],inactive
CC(C)CCCCCCc1ccc(OCCOCCO)cc1,outcome,[2],inactive
same,outcome,[1],inactive
same,outcome,[3],inactive
Nc1ccccc1[N+](=O)[O-],outcome,[1],inactive
C=C(C)[C@@H]1CC=C(C)C(=O)C1,outcome,[1],inactive
Clc1ccc(C(c2ccccc2Cl)C(Cl)Cl)cc1 (stereo not given),AC50,[1],152 µM (active)
CCCCCCCCCCCCN1CCCCCC1=O,AC50,DIO2 (gene 1734),116 µM (active)
same,AC50,DIO3 (gene 1735),89.2 µM (active)
CCOc1ccc(N=Nc2ccc(C=Cc3ccc(N=Nc4ccc(OCC)cc4)cc3S(=O)(=O)O)c(S(=O)(=O)O)c2)cc1,AC50,DIO2 (gene 1734),43.9 µM (active)
same,AC50,DIO3 (gene 1735),35.6 µM (active)
COCCOCCOCCO,outcome,[1],inactive
same,outcome,[4],inactive
same,outcome,[5],inactive
same,outcome,[6],inactive
same,outcome,[7],inactive
same,outcome,[8],inactive
same,outcome,[9],inactive
same,outcome,[10],inactive
same,outcome,[11],inactive
same,outcome,[12],inactive
same,outcome,[13],inactive
same,outcome,[14],inactive
same,outcome,[15],inactive
same,outcome,[16],inactive
same,outcome,[17],inactive
COc1ccc(N=Nc2cc(C)c(N=Nc3ccc(S(=O)(=O)O)cc3)cc2OC)cc1,AC50,DIO2 (gene 1734),100 µM (active)
same,AC50,DIO3 (gene 1735),100 µM (active)
CC(C)CCCCCCCCCCCCCCC(=O)O,AC50,DIO2 (gene 1734),100 µM (active)
same,AC50,DIO3 (gene 1735),19.4 µM (active)
C=C1CC[C@H](O)C/C1=C/C=C1\CCC[C@]2(C)[C@@H]([C@H](C)/C=C/[C@H](C)C(C)C)CC[C@@H]12,AC50,DIO2 (gene 1734),19.8 µM (active)
same,AC50,DIO3 (gene 1735),2.3 µM (active)
C=C(C)C(=O)OCCOC1CC2CC1C1C=CCC21 (stereo not given),AC50,DIO2 (gene 1734),13 µM (active)
same,AC50,DIO3 (gene 1735),6.43 µM (active)
